Results reported in PubChem BioAssay.
Activity calls are given as the source filed them.

Key:
[1] = system: PRMT1 (protein arginine N-methyltransferase 1); assay: PRMT1 binders on small-molecule microarrays, primary screen, biochemical, small-molecule microarray, 635 nm fluorescence (AID 1088); conditions: small-molecule microarray binding, higher = more signal;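 further: binding of Prmt1 protein to compounds spotted on small-molecule microarray slides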
[2] = yeast growth modulation, basal conditions, primary screen, YJM789 clinical isolate, OD600, 24 h (AID 1089);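 further: growth of clinical yeast isolate S. cerevisiae YJM 789 seeded 1000 cells per well; test concentration not given here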; conditions: S. cerevisiae YJM789 growth, higher = more signal, called active from +8 up or from −8 down
[3] = fission yeast growth modulation, primary screen, strain 972, OD600, 24 h, no modulator (AID 1090);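 further: basal condition with compound alone and no growth modifier present; test concentration not given here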; conditions: S. pombe 972 growth, higher = more signal, called active from +8 up or from −8 down
[4] = S. cerevisiae growth modulation with rapamycin, primary screen, strain BY4716, OD600, 96 h (AID 1091); conditions: higher = more signal, called active from +8 up or from −8 down; further: test concentration not given here
[5] = target: Torsin-1A-interacting protein 2 (Homo sapiens) (UniProt Q8NFQ8); assay: LULL1 binders on small-molecule microarray, primary screen, cell lysate, human LULL1 lysate, 635/667 nm fluorescence (AID 1092); conditions: hLULL1 lysate binding, 635 nm fluorescence, higher = more signal;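 further: probe is lysate of COS7 cells overexpressing human LULL1; score merges per-feature 667 nm fluorescence with signal-to-noise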
Sequence of Torsin-1A-interacting protein 2 (Homo sapiens) (Q8NFQ8 whole entry, looked up): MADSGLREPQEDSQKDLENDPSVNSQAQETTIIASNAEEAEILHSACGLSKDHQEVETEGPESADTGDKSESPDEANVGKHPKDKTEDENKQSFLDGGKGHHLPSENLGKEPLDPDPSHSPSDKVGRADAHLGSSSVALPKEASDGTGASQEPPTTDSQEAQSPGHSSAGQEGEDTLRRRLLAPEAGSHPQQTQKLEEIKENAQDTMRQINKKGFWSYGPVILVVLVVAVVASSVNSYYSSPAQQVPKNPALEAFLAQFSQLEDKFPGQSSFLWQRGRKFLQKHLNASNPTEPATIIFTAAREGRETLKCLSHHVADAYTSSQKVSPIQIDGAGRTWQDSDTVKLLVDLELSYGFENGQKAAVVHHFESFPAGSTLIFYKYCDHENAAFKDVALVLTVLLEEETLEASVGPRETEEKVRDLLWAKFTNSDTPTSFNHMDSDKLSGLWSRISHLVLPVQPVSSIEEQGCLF

[6] = E. coli growth modulation, two-sided OD650, primary screen, E. coli filamentation project, strain DRC41, 24 h (AID 1093); conditions: OD650, 24 h, higher = more signal, called active from +8 up or from −8 down;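 further: MC1000 strain lacking acrAB efflux and sulA so SOS filamentation is blocked; test concentration not given here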
[7] = small-molecule microarray binders of probe aLefty2, primary screen, biochemical, biotinylated probe, 635/667 nm fluorescence (AID 1094); conditions: higher = more signal;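 further: score merges spot fluorescence near 667 nm with spot signal-to-noise ratio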
[8] = system: Noggin (protein binding on small-molecule microarray); assay: Noggin binders on small-molecule microarray, primary screen, biochemical, 635/667 nm fluorescence (AID 1095); conditions: 635 nm fluorescence, higher = more signal;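 further: score merges 667 nm feature fluorescence with signal to noise over triplicate slides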
[9] = target: Neurogenic locus notch homolog protein 3 (Homo sapiens) (UniProt Q9UM47); assay: NOTCH3 binders on small-molecule microarray, primary screen, biochemical, 635/667 nm fluorescence (AID 1096); conditions: NOTCH3 binding, 635 nm fluorescence, higher = more signal
Sequence of Neurogenic locus notch homolog protein 3 (Homo sapiens) (Q9UM47 whole entry, looked up): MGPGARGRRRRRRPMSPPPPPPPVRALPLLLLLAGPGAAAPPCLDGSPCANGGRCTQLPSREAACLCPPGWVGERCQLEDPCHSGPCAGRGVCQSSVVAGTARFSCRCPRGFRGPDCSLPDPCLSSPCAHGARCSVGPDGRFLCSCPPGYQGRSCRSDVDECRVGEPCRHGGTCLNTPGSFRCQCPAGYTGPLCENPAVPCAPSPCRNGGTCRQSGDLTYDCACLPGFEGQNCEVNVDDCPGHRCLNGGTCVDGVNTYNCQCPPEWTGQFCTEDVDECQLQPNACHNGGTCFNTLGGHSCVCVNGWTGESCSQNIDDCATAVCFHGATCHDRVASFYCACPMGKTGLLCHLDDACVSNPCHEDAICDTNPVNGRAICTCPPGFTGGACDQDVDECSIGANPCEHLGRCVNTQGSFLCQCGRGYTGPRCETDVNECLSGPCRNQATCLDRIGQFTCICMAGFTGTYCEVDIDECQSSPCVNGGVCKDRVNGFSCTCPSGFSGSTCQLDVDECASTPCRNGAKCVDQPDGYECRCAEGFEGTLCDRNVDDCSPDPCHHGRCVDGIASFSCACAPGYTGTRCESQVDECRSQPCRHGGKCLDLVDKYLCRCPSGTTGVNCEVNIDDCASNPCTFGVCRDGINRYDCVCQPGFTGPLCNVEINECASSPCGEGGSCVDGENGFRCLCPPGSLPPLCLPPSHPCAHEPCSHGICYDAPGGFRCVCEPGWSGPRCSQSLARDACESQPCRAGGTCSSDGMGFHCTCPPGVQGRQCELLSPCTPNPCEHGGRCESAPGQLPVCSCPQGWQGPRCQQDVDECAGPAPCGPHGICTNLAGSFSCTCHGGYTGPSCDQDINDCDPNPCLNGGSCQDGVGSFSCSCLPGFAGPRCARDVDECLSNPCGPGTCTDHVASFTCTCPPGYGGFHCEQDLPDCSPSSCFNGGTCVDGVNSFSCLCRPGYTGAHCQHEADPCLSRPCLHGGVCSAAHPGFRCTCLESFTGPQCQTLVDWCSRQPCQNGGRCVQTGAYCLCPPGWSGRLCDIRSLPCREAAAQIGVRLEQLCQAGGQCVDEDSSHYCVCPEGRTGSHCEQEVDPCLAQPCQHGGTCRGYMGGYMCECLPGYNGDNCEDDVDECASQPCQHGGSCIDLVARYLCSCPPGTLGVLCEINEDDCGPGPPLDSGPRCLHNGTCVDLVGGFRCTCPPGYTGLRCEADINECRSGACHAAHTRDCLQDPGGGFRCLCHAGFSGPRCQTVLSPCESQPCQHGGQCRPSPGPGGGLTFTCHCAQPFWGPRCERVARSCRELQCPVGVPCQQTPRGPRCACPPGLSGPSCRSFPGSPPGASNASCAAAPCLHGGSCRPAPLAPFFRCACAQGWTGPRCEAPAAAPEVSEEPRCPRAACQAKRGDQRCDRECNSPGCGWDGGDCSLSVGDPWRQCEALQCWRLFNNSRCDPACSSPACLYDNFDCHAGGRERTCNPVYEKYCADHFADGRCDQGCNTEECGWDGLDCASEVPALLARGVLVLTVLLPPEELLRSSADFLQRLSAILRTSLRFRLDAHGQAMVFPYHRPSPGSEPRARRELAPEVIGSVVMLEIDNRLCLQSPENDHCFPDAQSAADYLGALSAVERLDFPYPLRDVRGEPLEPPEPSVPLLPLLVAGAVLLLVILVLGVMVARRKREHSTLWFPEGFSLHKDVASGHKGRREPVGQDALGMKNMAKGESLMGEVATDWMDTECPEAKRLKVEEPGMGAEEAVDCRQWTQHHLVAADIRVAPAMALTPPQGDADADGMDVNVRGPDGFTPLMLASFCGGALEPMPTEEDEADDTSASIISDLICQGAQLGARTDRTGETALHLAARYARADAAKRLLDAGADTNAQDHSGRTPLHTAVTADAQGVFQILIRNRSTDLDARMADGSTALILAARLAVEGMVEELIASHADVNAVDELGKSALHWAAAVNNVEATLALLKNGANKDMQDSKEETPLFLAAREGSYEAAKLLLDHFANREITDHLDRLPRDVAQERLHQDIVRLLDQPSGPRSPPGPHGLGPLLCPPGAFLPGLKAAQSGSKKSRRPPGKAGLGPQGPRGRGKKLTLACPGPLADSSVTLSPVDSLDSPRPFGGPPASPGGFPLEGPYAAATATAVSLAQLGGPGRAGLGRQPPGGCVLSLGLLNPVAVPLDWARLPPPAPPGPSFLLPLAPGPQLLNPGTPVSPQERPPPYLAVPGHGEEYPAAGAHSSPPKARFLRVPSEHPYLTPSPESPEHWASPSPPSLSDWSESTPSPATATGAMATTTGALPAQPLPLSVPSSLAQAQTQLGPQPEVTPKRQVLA

[10] = small-molecule microarray binders of probe aEGFR, primary screen, biochemical, biotinylated probe, 635/667 nm fluorescence (AID 1097); conditions: higher = more signal;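 further: probe is a biotinylated anti-EGFR antibody binding compounds printed on slides; score combines fluorescence near 667 nm and signal to noise of each spot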
[11] = system: Plasmodium falciparum Sir2 (PF13_0152, Sir2A); assay: pfSir2 binders on small-molecule microarrays, primary screen, biochemical, small-molecule microarray, 635 nm fluorescence (AID 1098); conditions: small-molecule microarray binding, fluorescence 635 nm; higher = more signal;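 further: score merges spot fluorescence intensity with its signal-to-noise ratio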
[12] = small-molecule microarray binders of probe aDKK1, primary screen, biochemical, biotinylated probe, 635/667 nm fluorescence (AID 1099); conditions: higher = more signal;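 further: score merges 667nm spot fluorescence with signal to noise across triplicate slides; reference of the scale not given here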
[13] = small-molecule microarray binders of probe aCHRDL2, primary screen, biochemical, biotinylated probe, 635/667 nm fluorescence (AID 1100); conditions: higher = more signal
[14] = splicing luciferase reporter signal modulators, primary screen, spliceosome inhibition project, cell-based, HEK293, splice +/- reporter (AID 1101); conditions: luminescence, 24 h, higher = more signal, called active from +8 up or from −8 down;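 further: HEK293 cells carrying a splicing-competent luciferase reporter gene; test concentration not given here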
[15] = target: Fibroblast growth factor 10 (Homo sapiens) (UniProt O15520); assay: FGF10 binders on small-molecule microarrays, primary screen, biochemical, small-molecule microarray, 635 nm fluorescence (AID 1102); conditions: FGF10 binding, fluorescence 635 nm, higher = more signal
Sequence of Fibroblast growth factor 10 (Homo sapiens) (O15520 whole entry, looked up): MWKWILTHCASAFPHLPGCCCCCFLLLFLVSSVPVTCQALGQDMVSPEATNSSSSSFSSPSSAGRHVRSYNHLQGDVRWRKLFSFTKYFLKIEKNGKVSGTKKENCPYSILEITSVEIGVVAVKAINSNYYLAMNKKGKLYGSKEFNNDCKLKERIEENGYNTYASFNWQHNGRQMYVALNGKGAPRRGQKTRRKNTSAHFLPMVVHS

[16] = system: glycogen synthase kinase-3 (GSK3A per assay name; protocol says GSK3B); assay: GSK3 binders on small-molecule microarrays, primary screen, biochemical, small-molecule microarray, 635 nm fluorescence, GSK3A (AID 1103); conditions: small-molecule microarray binding, fluorescence 635 nm; higher = more signal; further: the record names both GSK3A and GSK3B
[17] = target: Epidermal growth factor receptor (Homo sapiens) (UniProt P00533); assay: EGFR binders on small-molecule microarrays, primary screen, biochemical, small-molecule microarray, 635 nm fluorescence (AID 1104); conditions: EGFR binding, higher = more signal;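 further: score merges 667 nm emission intensity with spot signal to noise over triplicate slides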
Sequence of Epidermal growth factor receptor (Homo sapiens) (P00533 whole entry, looked up): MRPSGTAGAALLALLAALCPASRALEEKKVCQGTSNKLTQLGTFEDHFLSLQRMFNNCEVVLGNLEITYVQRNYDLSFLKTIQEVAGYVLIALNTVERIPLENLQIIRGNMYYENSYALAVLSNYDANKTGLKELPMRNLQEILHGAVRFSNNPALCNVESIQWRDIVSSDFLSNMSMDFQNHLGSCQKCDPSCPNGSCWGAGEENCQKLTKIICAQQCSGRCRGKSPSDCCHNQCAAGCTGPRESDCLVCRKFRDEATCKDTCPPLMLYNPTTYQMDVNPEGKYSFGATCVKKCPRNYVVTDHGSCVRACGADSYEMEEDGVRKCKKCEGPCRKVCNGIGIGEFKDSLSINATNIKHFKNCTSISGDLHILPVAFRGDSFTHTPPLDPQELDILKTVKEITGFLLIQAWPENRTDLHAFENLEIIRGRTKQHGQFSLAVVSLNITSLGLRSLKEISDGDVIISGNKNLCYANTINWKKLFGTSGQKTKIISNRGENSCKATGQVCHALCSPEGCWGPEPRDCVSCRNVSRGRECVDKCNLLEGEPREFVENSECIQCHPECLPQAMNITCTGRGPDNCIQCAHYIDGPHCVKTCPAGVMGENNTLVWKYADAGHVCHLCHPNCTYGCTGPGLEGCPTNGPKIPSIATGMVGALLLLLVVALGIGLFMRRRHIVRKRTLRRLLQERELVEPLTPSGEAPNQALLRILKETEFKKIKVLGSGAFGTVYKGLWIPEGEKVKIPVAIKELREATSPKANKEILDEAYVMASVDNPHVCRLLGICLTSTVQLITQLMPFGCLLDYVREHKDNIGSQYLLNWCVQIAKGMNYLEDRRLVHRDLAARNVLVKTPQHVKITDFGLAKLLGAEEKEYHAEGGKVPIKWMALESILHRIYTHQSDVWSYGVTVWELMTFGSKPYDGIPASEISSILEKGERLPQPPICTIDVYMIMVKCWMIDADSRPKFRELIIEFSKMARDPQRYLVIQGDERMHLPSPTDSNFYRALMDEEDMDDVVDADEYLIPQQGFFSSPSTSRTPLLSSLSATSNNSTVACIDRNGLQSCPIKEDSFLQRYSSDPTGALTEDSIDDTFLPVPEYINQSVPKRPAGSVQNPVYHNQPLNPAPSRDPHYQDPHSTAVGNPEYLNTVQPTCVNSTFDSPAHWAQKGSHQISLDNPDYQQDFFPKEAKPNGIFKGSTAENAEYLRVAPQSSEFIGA

[18] = target: Follistatin-related protein 3 (Homo sapiens) (UniProt O95633); assay: FSTL3 binders on small-molecule microarrays, primary screen, biochemical, small-molecule microarray, 635 nm fluorescence (AID 1105); conditions: FSTL3 binding, higher = more signal;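 further: score merges emission near 667 nm and signal to noise per printed spot across three slides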
Sequence of Follistatin-related protein 3 (Homo sapiens) (O95633 whole entry, looked up): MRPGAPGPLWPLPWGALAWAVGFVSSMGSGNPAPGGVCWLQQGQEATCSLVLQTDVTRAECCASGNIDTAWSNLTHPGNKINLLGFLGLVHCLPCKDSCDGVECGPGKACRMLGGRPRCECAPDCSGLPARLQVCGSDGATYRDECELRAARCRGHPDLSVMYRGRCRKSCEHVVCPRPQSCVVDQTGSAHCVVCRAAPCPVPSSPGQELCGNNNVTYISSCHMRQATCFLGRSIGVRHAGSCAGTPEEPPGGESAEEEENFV

[19] = target: Dickkopf-related protein 1 (Homo sapiens) (UniProt O94907); assay: DKK1 binders on small-molecule microarrays, primary screen, biochemical, small-molecule microarray, 635 nm fluorescence scan (AID 1106); conditions: DKK1 binding, higher = more signal;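 further: score merges emission near 667 nm with signal to noise over three replicate slides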
Sequence of Dickkopf-related protein 1 (Homo sapiens) (O94907 whole entry, looked up): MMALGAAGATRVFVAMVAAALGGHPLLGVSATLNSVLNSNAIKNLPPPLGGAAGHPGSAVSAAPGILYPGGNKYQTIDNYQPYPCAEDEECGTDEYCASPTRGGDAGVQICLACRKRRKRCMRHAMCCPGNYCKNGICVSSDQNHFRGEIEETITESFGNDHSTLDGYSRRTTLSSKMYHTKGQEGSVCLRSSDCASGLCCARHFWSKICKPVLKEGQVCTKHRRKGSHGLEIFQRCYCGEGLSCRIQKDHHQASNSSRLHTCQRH

[20] = system: Inhibin beta A chain (activin A); assay: INHBA (activin A) binders on microarrays, primary screen, biochemical, small-molecule microarray, 635 nm fluorescence scan (AID 1107); conditions: small-molecule microarray binding, higher = more signal;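 further: mouse activin A protein probed at 4.33 µg/mL on printed slides; score merges bound-protein fluorescence near 667 nm with spot signal-to-noise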

SMILES | composite z-score [1] | z-score [2] | z-score [3] | z-score [4] | composite z-score [5] | z-score [6] | composite z-score [7] | composite z-score [8] | composite z-score [9] | composite z-score [10] | composite z-score [11] | composite z-score [12] | composite z-score [13] | z-score [14] | composite z-score [15] | composite z-score [16] | composite z-score [17] | composite z-score [18] | composite z-score [19] | composite z-score [20]
CCCCC=C[C@@H](NC(=O)c1ccccc1)c1ccccc1 | 1.04 | 0.409 (inactive) | 0.336 (inactive) | 0.889 (inactive) | 3.51 | -1.37 (inactive) | -0.0261 | -0.328 | 1.09 | 0.0488 | 0.322 | 0.357 | 0.732 | -0.696 (inactive) | 0.659 | 1.22 | -0.056 | 0.79 | 0.0017 | 1.01
COc1cc(NN2C(C(O)C3CCCCC3)C=CC3C(=O)N(C)C(=O)C32)cc(OC)c1OC (stereo not given) | 1.48 | 0.137 (inactive) | 0.169 (inactive) | 0.0624 (inactive) | 3.46 | -0.853 (inactive) | 0.855 | -0.0279 | 1.09 | 0.186 | 1.04 | 1.05 | 1.1 | 1.1 (inactive) | 0.144 | 1.17 | 0.203 | 1.06 | -1.47 | 0.823
CN1C(=O)[C@@]2(Cc3ccccc3)N=C(c3ccc(OCCCO)cc3)O[C@H]2c2ccccc21 | 1.56 | -1.28 (inactive) | -4.11 (inactive) | 0.843 (inactive) | 2.94 | 0.291 (inactive) | 0.109 | 0.955 | 1 | -0.0982 | 0.318 | 0.428 | 1.02 | -0.528 (inactive) | 1.3 | 1.32 | 0.261 | 1.11 | 0.191 | 1.16
Cc1ccc(F)cc1S(=O)(=O)N[C@@H]1CCN(Cc2cccc3[nH]ccc23)C1 | 0.317 | 0.84 (inactive) | -1.02 (inactive) | -0.639 (inactive) | -0.466 | -0.833 (inactive) | -0.0728 | 0.586 | 0.56 | 0.137 | 0.245 | -0.374 | -0.518 | -0.44 (inactive) | 0.67 | 0.67 | 0.719 | 1.36 | 0.236 | 0.741
O=C(NCCN1CCOCC1)[C@@H]1c2ccccc2C(=O)N(Cc2ccccc2)[C@H]1c1ccc(CO)cc1 | -0.845 | -0.0009 (inactive) | 0.253 (inactive) | -0.412 (inactive) | 0.0893 | 0.311 (inactive) | -0.129 | 0.278 | -0.036 | -0.204 | 0.84 | -0.117 | 0.82 | -0.316 (inactive) | -0.765 | -1.13 | -1.81 | -0.481 | -0.667 | 0.269
COCCOC(=O)N1C(=O)[C@@]2(c3cc(C#CC4(O)CCCCCC4)ccc31)[C@H](c1ccc(OCCO)cc1)N1[C@H](c3ccccc3)[C@H](c3ccccc3)OC(=O)[C@H]1[C@@H]2C(=O)Nc1nc2ccccc2s1 | 1.54 | 1.76 (inactive) | 1.05 (inactive) | 2.93 (inactive) | 1.57 | 0.11 (inactive) | 0.225 | 1.42 | 1.05 | 0.219 | 1.41 | 0.722 | 0.208 | 0.268 (inactive) | 1.05 | 0.522 | 0.538 | 1.33 | 0.559 | 0.308
COCCOC(=O)N1C(=O)[C@@]2(c3cc(C#CC4(O)CCCCCC4)ccc31)[C@H](C(=O)N1CCN(c3ncccn3)CC1)[C@H]1C(=O)O[C@H](c3ccccc3)[C@H](c3ccccc3)N1[C@@H]2c1ccccc1OCCO | 1.2 | 2.56 (inactive) | 2.26 (inactive) | 7.55 (inactive) | 1.79 | -0.267 (inactive) | -0.0795 | 1.04 | 1.08 | 0.0436 | 1.27 | -0.0139 | -0.113 | -0.278 (inactive) | 0.864 | 1.29 | 0.906 | 1.29 | 1.32 | 0.521
C#C[C@@H](CC)O[Si](C#CCCCC#N)(C(C)C)C(C)C | 1.12 | -13.2 (active) | -20.1 (active) | -3.15 (inactive) | 2.2 | 0.619 (inactive) | -0.0257 | -0.298 | 0.398 | -0.128 | 0.329 | 0.155 | -0.0862 | -0.196 (inactive) | -0.232 | -0.021 | -0.405 | -0.669 | -0.277 | 0.573
CC(C)C(=C=CC[C@H](O)c1cccc(OCCO)c1)CCO | 0.801 | -1.16 (inactive) | -0.538 (inactive) | -1.42 (inactive) | 0.228 | 0.537 (inactive) | -0.285 | 0.683 | 0.234 | -0.165 | 0.899 | -0.363 | -0.148 | -1.02 (inactive) | 1.18 | -0.739 | -0.209 | -0.0067 | -0.264 | 0.148
C=CCC(OC(C)=O)[C@@H]1[C@@H](N(Cc2cccc3ccccc23)C(=O)c2cccc3ccccc23)c2cc(OCCCO)ccc2N1C(=O)c1ccc2ccccc2c1 (stereo not given in full) | 0.692 | -0.55 (inactive) | 0.672 (inactive) | -1.35 (inactive) | 1.65 | 0.195 (inactive) | -0.156 | 0.345 | -0.0325 | -0.0967 | -0.131 | 0.0281 | 0.0611 | -0.888 (inactive) | 0.523 | -0.0993 | 0.187 | 0.423 | 0.226 | 1.41
